Measurements reported in PubChem BioAssay (NCI).
This is part of a sample that, as a whole, favours compounds with a hit. Of some 83,000 tested, about 20% had one in any assay.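 The endpoint reported here, percent growth, reads 100 for growth as untreated, 0 for no net growth and -100 for all cells dead.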 The source made the active and inactive calls. Rule for the calls: active = growth percent below 10; inactive = the rest.

Key:
Test in all cases: NCI-60 one-dose screen, 48 h (100 = growth as untreated, 0 = no growth, -100 = all killed)
Conditions in all cases: 10 µM unless noted
DU-145 prostate = test system: DU-145 prostate
K-562 leukemia = test system: K-562 leukemia
MALME-3M melanoma = test system: MALME-3M melanoma
MDA-MB-231 breast = test system: MDA-MB-231 breast
RXF 393 renal = test system: RXF 393 renal
SF-268 CNS = test system: SF-268 CNS
SF-295 CNS = test system: SF-295 CNS
SF-539 CNS = test system: SF-539 CNS
UACC-257 melanoma = test system: UACC-257 melanoma
M14 melanoma = test system: M14 melanoma

Measured: growth

O=C(NCc1ccc2c(c1)OCO2)NCC1CCCC(CNC(=O)NCc2ccc3c(c2)OCO3)C1 (stereo not given)
inactive: DU-145 prostate 108% | K-562 leukemia 95.3% | MALME-3M melanoma 108% | MDA-MB-231 breast 96.4% | RXF 393 renal 106% | SF-268 CNS 97.7% | SF-295 CNS 101% | SF-539 CNS 103% | UACC-257 melanoma 104% | M14 melanoma 109%

CC(=O)N(Cc1ccccc1)c1nc2ccc(O)c(CN(C)C)c2s1
inactive: DU-145 prostate 108% | K-562 leukemia 92.5% | MALME-3M melanoma 98.1% | MDA-MB-231 breast 96% | RXF 393 renal 98.2% | SF-268 CNS 94.6% | SF-295 CNS 92.6% | SF-539 CNS 97.2% | UACC-257 melanoma 102% | M14 melanoma 104%

O=C(O)c1cccc(N/C=C/C(=O)c2cc3cc(Br)ccc3oc2=O)c1
inactive: DU-145 prostate 108% | K-562 leukemia 119% | MALME-3M melanoma 104% | MDA-MB-231 breast 93.6% | RXF 393 renal 107% | SF-268 CNS 90.4% | SF-295 CNS 104% | SF-539 CNS 96% | UACC-257 melanoma 99.2% | M14 melanoma 94.2%

COc1cc(C(=O)/C=C/c2ccc(N3CCN(C)CC3)cc2)cc(OC)c1OC
inactive: DU-145 prostate 104% | MALME-3M melanoma 86.3% | MDA-MB-231 breast 92% | RXF 393 renal 107% | SF-268 CNS 97.9% | SF-295 CNS 95.2% | SF-539 CNS 96.7% | UACC-257 melanoma 99.3% | M14 melanoma 94.8%
active: K-562 leukemia 2.23%

C#CCOc1ccc2ncnc(Nc3cccc(NC(=O)CCl)c3)c2c1
inactive: DU-145 prostate 74% | K-562 leukemia 55.2% | MALME-3M melanoma 71.9% | MDA-MB-231 breast 73.7% | RXF 393 renal 79.6% | SF-268 CNS 60.6% | SF-295 CNS 106% | SF-539 CNS 84.4% | UACC-257 melanoma 80.3% | M14 melanoma 77.1%

CC(C)CN1CC(C(=O)Nc2ccc3c(c2)-c2ccccc2C3)CC1=O (stereo not given)
inactive: DU-145 prostate 80% [50 µM] | K-562 leukemia 64.7% [50 µM] | MALME-3M melanoma 58.7% [50 µM] | MDA-MB-231 breast 55.9% [50 µM] | RXF 393 renal 79.7% [50 µM] | SF-268 CNS 60.8% [50 µM] | SF-295 CNS 76.1% [50 µM] | SF-539 CNS 72% [50 µM] | UACC-257 melanoma 39.9% [50 µM] | M14 melanoma 77.4% [50 µM]

COc1ccc(C(c2cc(OC)c(OC)c(OC)c2)N2CCN(Cc3ccccc3)CC2)cc1 (stereo not given)
inactive: DU-145 prostate 102% | K-562 leukemia 26.4% | MALME-3M melanoma 74.8% | MDA-MB-231 breast 71% | RXF 393 renal 72.3% | SF-268 CNS 86.4% | SF-295 CNS 68.7% | SF-539 CNS 81.2% | UACC-257 melanoma 84.2% | M14 melanoma 52.8%

CCOC(=O)C/C(=N\Nc1cc(=O)[nH]c2ccc(Cl)cc12)C(=O)OCC
inactive: DU-145 prostate 106% | K-562 leukemia 43.9% | MALME-3M melanoma 95.8% | MDA-MB-231 breast 98.8% | RXF 393 renal 110% | SF-268 CNS 98.6% | SF-295 CNS 103% | SF-539 CNS 98.8% | UACC-257 melanoma 105% | M14 melanoma 95.5%

Cn1cc(-c2csc(-c3cn(C)c4ccc(Br)cc34)n2)c2cnccc21
active: DU-145 prostate -88.6% | K-562 leukemia -67% | MALME-3M melanoma -91.3% | MDA-MB-231 breast -84.7% | RXF 393 renal -87.2% | SF-268 CNS -73.8% | SF-295 CNS -78.2% | SF-539 CNS -93.1% | UACC-257 melanoma -23.2% | M14 melanoma -80.4%

NC(=O)c1c(NC(=O)c2ccc(Cl)cc2)sc2c1CCC(=O)C2
inactive: DU-145 prostate 98.6% | K-562 leukemia 13.9% | MALME-3M melanoma 92.7% | MDA-MB-231 breast 86.3% | RXF 393 renal 56.7% | SF-268 CNS 47.5% | SF-295 CNS 96.2% | SF-539 CNS 43.2% | UACC-257 melanoma 91.6% | M14 melanoma 51.5%

CC1=CCC[C@@H]2C1(C)CC[C@H](C)[C@@]2(C)CC1=CC(=O)C(SC(C)(C)C)=CC1=O (stereo not given in full)
inactive: DU-145 prostate 77.6% | K-562 leukemia 57.8% | MALME-3M melanoma 82.3% | MDA-MB-231 breast 78.3% | RXF 393 renal 74.5% | SF-268 CNS 85.3% | SF-295 CNS 85.1% | SF-539 CNS 89.9% | UACC-257 melanoma 90.3% | M14 melanoma 88.9%

CCn1cc(C(=O)NN=C2CCCCCC2)c(=O)c2ccc(C)nc21
inactive: DU-145 prostate 89.2% | K-562 leukemia 72% | MALME-3M melanoma 97.1% | MDA-MB-231 breast 87.1% | RXF 393 renal 100% | SF-268 CNS 84% | SF-295 CNS 77.7% | SF-539 CNS 100% | UACC-257 melanoma 87.8% | M14 melanoma 103%

CCCCn1sc(=O)n(Cc2ccc(CNC(=O)OCc3ccc4c(Br)cc(Br)c(O)c4n3)cc2)c1=O
inactive: K-562 leukemia 12.8% | MALME-3M melanoma 61.1% | MDA-MB-231 breast 38.6% | RXF 393 renal 15.9% | SF-268 CNS 33.9% | SF-295 CNS 13.7% | UACC-257 melanoma 48.4% | M14 melanoma 10.4%
active: DU-145 prostate 6.37% | SF-539 CNS -14%

CCN1C(=S)N(CC)C2C1NC(=S)N2/N=C/C=C/c1ccccc1OC (stereo not given)
active: SF-539 CNS -18.5%
inactive: DU-145 prostate 13.9% | K-562 leukemia 10.2% | MALME-3M melanoma 53.5% | MDA-MB-231 breast 11.5% | RXF 393 renal 20.4% | SF-268 CNS 56.4% | SF-295 CNS 12.4% | UACC-257 melanoma 53.6% | M14 melanoma 10.3%

O=C(O)CCCn1c(SCc2c(Cl)cccc2Cl)nc2ccsc2c1=O
active: DU-145 prostate 3.54% | K-562 leukemia 9.27% | RXF 393 renal -27.9% | SF-539 CNS -20.1% | M14 melanoma -11.1%
inactive: MALME-3M melanoma 47.7% | MDA-MB-231 breast 42% | SF-268 CNS 39.5% | SF-295 CNS 14.6% | UACC-257 melanoma 68.4%

COc1ccc2c(c1)c(-c1nonc1-c1cn(C)c3ccc(OC)cc13)cn2C
inactive: DU-145 prostate 70.9% | K-562 leukemia 13% | MALME-3M melanoma 41.7% | MDA-MB-231 breast 49.5% | RXF 393 renal 70.9% | SF-268 CNS 54.2% | SF-295 CNS 30.4% | SF-539 CNS 33.9% | UACC-257 melanoma 62.4% | M14 melanoma 16.6%

COc1ccc2nc(SCC(=O)Nc3ccccc3C)[nH]c2c1
inactive: DU-145 prostate 105% | K-562 leukemia 97.5% | MALME-3M melanoma 96.9% | MDA-MB-231 breast 98.6% | RXF 393 renal 105% | SF-268 CNS 102% | SF-295 CNS 93% | SF-539 CNS 101% | UACC-257 melanoma 90% | M14 melanoma 101%

CNC(=O)c1cc(Oc2ccc3nc(NC(=O)Nc4ccc(Cl)c(Cl)c4)sc3c2)ccn1
inactive: DU-145 prostate 35.3% | K-562 leukemia 62.5% | MDA-MB-231 breast 39.5% | RXF 393 renal 88.6% | SF-268 CNS 11.9% | SF-539 CNS 22.5% | UACC-257 melanoma 74.7%
active: MALME-3M melanoma -5.7% | SF-295 CNS -0.659% | M14 melanoma 1.23%

N#C/C(=C\c1ccc(-c2ccc(Cl)cc2)o1)c1ccc(Cl)cc1
inactive: DU-145 prostate 82.1% | K-562 leukemia 82.4% | MALME-3M melanoma 62.9% | MDA-MB-231 breast 32.6% | RXF 393 renal 62.8% | SF-268 CNS 81.2% | SF-295 CNS 51.9% | SF-539 CNS 56.9% | UACC-257 melanoma 100% | M14 melanoma 81.4%

COc1cc(-c2cc(-c3ccc(Nc4ncnc5cc(Cl)ccc45)cc3)nc(N3CCN(C)CC3)n2)cc(OC)c1OC
active: RXF 393 renal -1.57%
inactive: DU-145 prostate 98.9% | K-562 leukemia 56% | MALME-3M melanoma 71% | MDA-MB-231 breast 51.7% | SF-268 CNS 76.9% | SF-295 CNS 111% | SF-539 CNS 32.9% | UACC-257 melanoma 117% | M14 melanoma 80.8%

CCOC(=O)C1CCN(c2ccc(N3C[C@@H](CNCc4ccc(C(=N)N)cc4)OC3=O)cc2)CC1
inactive: DU-145 prostate 98.6% | K-562 leukemia 99.3% | MALME-3M melanoma 83.1% | MDA-MB-231 breast 99.8% | RXF 393 renal 99.7% | SF-268 CNS 100% | SF-295 CNS 101% | SF-539 CNS 94.4% | UACC-257 melanoma 102% | M14 melanoma 94.7%

COc1cc(C#Cc2ccc(=O)oc2C#Cc2ccccc2)cc(OC)c1OC
inactive: DU-145 prostate 65.7% | MALME-3M melanoma 75.9% | MDA-MB-231 breast 89% | RXF 393 renal 78.7% | SF-268 CNS 43.5% | SF-295 CNS 96.9% | SF-539 CNS 110% | UACC-257 melanoma 108% | M14 melanoma 72.6%
active: K-562 leukemia 4.76%

O=C1/C(=C/c2ccc(C(F)(F)F)cc2)COc2ccc(O)cc21
inactive: DU-145 prostate 99.1% | MALME-3M melanoma 88.7% | MDA-MB-231 breast 79.4% | RXF 393 renal 102% | SF-268 CNS 85.3% | SF-295 CNS 99.1% | SF-539 CNS 86.7% | UACC-257 melanoma 98.1% | M14 melanoma 85.6%
active: K-562 leukemia 5.54%

COc1ccc(-c2ccc(-c3ccc(C(=N)N)cn3)s2)cc1
active: K-562 leukemia 0.33%
inactive: DU-145 prostate 64.2% | MALME-3M melanoma 102% | MDA-MB-231 breast 87.7% | RXF 393 renal 97.8% | SF-268 CNS 99% | SF-295 CNS 104% | SF-539 CNS 94.3% | UACC-257 melanoma 102% | M14 melanoma 101%

COc1cc(C(=O)c2c(-c3ccccc3)oc3c(OC)cccc23)cc(OC)c1O
inactive: DU-145 prostate 23% | K-562 leukemia 13.4% | MALME-3M melanoma 47.4% | MDA-MB-231 breast 17% | SF-268 CNS 46.5% | UACC-257 melanoma 71.4% | M14 melanoma 16.3%
active: RXF 393 renal -6.63% | SF-295 CNS 2.85% | SF-539 CNS -13.2%

C/C(=N\O)C(=O)NCCCCCC(=O)Nc1ccccc1
inactive: DU-145 prostate 114% | K-562 leukemia 99.7% | MALME-3M melanoma 98.9% | MDA-MB-231 breast 100% | RXF 393 renal 121% | SF-268 CNS 100% | SF-295 CNS 101% | SF-539 CNS 107% | UACC-257 melanoma 98.6% | M14 melanoma 107%

CN1C(=O)/C(=C/c2ccc(C(=O)Nc3ncc(Cc4ccc(F)cc4)s3)cc2)SC1=S
inactive: DU-145 prostate 38.8% | K-562 leukemia 44.7% | MALME-3M melanoma 47.1% | MDA-MB-231 breast 56.2% | RXF 393 renal 36.8% | SF-268 CNS 49.1% | SF-295 CNS 24.3% | SF-539 CNS 38.4% | UACC-257 melanoma 65.6% | M14 melanoma 19.6%
